This is an account of results in ChEMBL document CHEMBL4513216, “Probing the Open Global Health Chemical Diversity Library for Multistage-Active Starting Points for Next-Generation Antimalarials” (ACS Infect Dis, 2020).

Out of some 69,000 compounds screened, about 8,600 (12%) showed an effect of 50% or more. The entries come from a sample that favours strong results as a whole.

The experiment deals with Plasmodium berghei. Description: Screen against P. berghei liver stage (PbLuc), transformed with Luciferase, at 10uM. Type of experiment: functional, HepG2. The note with it: tested at 10 uM.
Take `CC(C(=O)Nc1ccc(C#N)cc1)N1CCc2ccccc21` (stereo not given): the INHIBITION is -45.2%.

With `CCN(Cc1ccncc1)C(=O)CCn1c(C)cc2ccccc21`, the INHIBITION was found to be 14.9%. As to `CC(NC(=O)c1ccc(CS(C)(=O)=O)o1)c1ccc(F)c(F)c1` (stereo not given), the INHIBITION is 12.3%. `O=C1NC2(CCN(Cc3ccoc3)CC2)CC1c1ccncc1` (stereo not given): the INHIBITION was determined as 32.4%.

Take `CCn1nnc(NCc2ccc(-c3ccc(Br)cc3)o2)n1`: the INHIBITION is reported as 12.3%. The figure for `O=C(c1cc(-c2cccs2)nc2ccccc12)N1CCN(CCO)CC1` is 68.4%; for `Cc1nn(C)c(C)c1CC(=O)NCc1cccnc1N1CCOCC1` it is 1.48%; for `CCn1c(C2CCCN2Cc2noc(C(C)(C)C)n2)nc2ccccc21` (stereo not given) it is -12.1%. In the case of `CNC(=O)COC1COC2(CCN(Cc3ccncc3F)CC2)C1` (stereo not given) it was 59.3%. The figure for `CCCN1CCCC2(CCN(Cc3noc(C4CCCC4)n3)C2)C1=O` (stereo not given) is -15.8%; for `Cc1ccc(N[C@@H]2CN(Cc3cc(C)on3)C[C@@H]3CCCO[C@@H]32)nn1` it is -24.1%. `O=C(NC1CC1)c1cc(C2CCCN(Cc3ccccn3)C2)no1` (stereo not given): the INHIBITION is listed as -8.12%. As for `c1cncc(C2COC3(CCN(CC4CCOCC4)CC3)C2)c1` (stereo not given), the INHIBITION was found to be 23.3%. Take `COCC1COCCC12CCN(S(=O)(=O)c1ccccc1C)CC2` (stereo not given): the INHIBITION worked out at 48.4%. On to `c1ccc(O[C@@H]2CC[C@H]3[C@H]2OCCN3Cc2ccsc2)nc1`, for which the INHIBITION is reported as 20.9%. As to `Cc1nnc2ccc(N3CCN(CCc4ccccn4)CC3)nn12`, the INHIBITION is reported as -57.4%. With `COc1cccc(-c2noc(C3CCN(Cc4cccs4)C3)n2)c1` (stereo not given), the INHIBITION is given as 49.6%. For `CCc1nc(C2CCCN(C(=O)c3cccc(Cl)c3)C2)no1` (stereo not given), the INHIBITION is recorded as -19.9%.

`Cc1n[nH]c(CN2CCN(Cc3ccccc3)[C@@H]3CS(=O)(=O)C[C@@H]32)n1`: the INHIBITION is recorded as 18.9%. Regarding `c1cc(COc2ccc(CNC3CCc4ncnn4C3)cc2)ccn1` (stereo not given), the INHIBITION is reported as -1.76%.

For the compound `Cc1cccc(S(=O)(=O)N2C[C@@H]3C[C@H](C(=O)N(C)C)[C@H](C2)O3)c1`, the INHIBITION is 42.3%. On to `OC(COCc1cccs1)Cn1cc(-n2cccc2)cn1` (stereo not given), for which the INHIBITION came out at 8.46%. For the compound `c1cc(CN2CCCCC2c2ccc(Nc3cnccn3)nc2)ccn1` (stereo not given), the INHIBITION worked out at 43.1%. As to `Cn1ncc(C(=O)N2CCN(C(=O)c3ccco3)CC2)c1Cl`, the INHIBITION stood at 36.5%. The figure for `CSCC(C)(O)CNC(=O)c1cc(Br)ccc1Cl` (stereo not given) is 55.4%.

For the compound `CCn1cc2c(n1)CN(Cc1ccoc1)CC2COCC1CC1` (stereo not given), the INHIBITION is given as 9.54%. In the case of `Cn1c(CN2CCCC2)nnc1C1CCCN(C(=O)C2CCOCC2)C1` (stereo not given) it was 70.1%.

As for `CCN1CCN(CCNc2nc3ccc(C)cc3c(=O)n2C)CC1`, the INHIBITION was determined as 71.7%. For the compound `Cc1nc(N2CCOCC2)nc2c1CCN(Cc1cccnc1)CC2`, the INHIBITION amounted to 4.92%. On to `Cc1cc(C)nc(C2CCN(C(=O)c3c(C)noc3C)C2)n1` (stereo not given), for which the INHIBITION is recorded as -8.12%.

As for `O=C(NC[C@@H]1CCCO1)c1cc(Br)cnc1N1CCCCC1`, the INHIBITION stood at 20.4%.

Regarding `Cc1cc(NC(=O)C2CCN(c3ncccc3C#N)CC2)no1`, the INHIBITION came out at 50.1%.

Consider `CN1CCN(c2ncc(CNCCCc3cccc(F)c3)cn2)CC1`, for which the INHIBITION is 46.8%. In the case of `Cc1ccc(-c2noc([C@@H]3Cc4nc[nH]c4CN3)n2)cc1`, the INHIBITION worked out at 36.2%. For `CCSc1ccc(C(=O)N2CCC3(CCC(=O)N(C)C3)CC2)s1`, the INHIBITION is 20.3%. The figure for `Cc1ccc(CN2CCC3(CC2)CCN(C(=O)c2cccn2C)C3)cc1` is 6.27%; for `Cc1nn(C)cc1-c1ccnc(N(C)Cc2ccc(F)cc2)n1` it is 30.1%; for `Cn1ccc2c(C(=O)NCCCN3CCOCC3)cccc21` it is 22.2%. On to `Cn1cc(C[C@H]2[C@H](O)CCN2Cc2ccc(F)cc2)cn1`, for which the INHIBITION worked out at 57.9%. Turning to `Cc1ccc(C(=O)N2CCN(Cc3ccsc3)CC2)n1C`, the INHIBITION was found to be 9.32%. In the case of `CN(Cc1ccc(-n2cccn2)cc1)C(=O)CCC(F)(F)F` it was 35.1%; in that of `CCOc1ccc(C(=O)NC2CCN(c3ncccn3)CC2)cc1C`, 34.2%; in that of `CC(C)COC(C)C(=O)NCCNC(=O)C(C)C` (stereo not given), 36.8%. For `CN(C)C[C@@H]1CN(C(=O)CCC2CCCC2)C[C@@H]1CO`, the INHIBITION was 28.2%. `c1ccc2oc(CCCN3CCCC3c3noc(C4CC4)n3)nc2c1` (stereo not given): the INHIBITION worked out at 9.54%.

As to `N#Cc1cc(F)c(NCc2ccc(F)cc2)c(F)c1`, the INHIBITION worked out at 51.7%. As to `COc1ccc(CCCC(=O)N2CCCC(n3cncn3)C2)cc1` (stereo not given), the INHIBITION is reported as 54.8%. The figure for `Cc1cc(C2CCCN(C(=O)c3c(C)noc3C)C2)n[nH]1` (stereo not given) is -2.37%; for `Cn1c(=O)n(C)c2nc(Cl)c(CC(=O)c3ccccc3)n2c1=O` it is -6.47%; for `O=C(Nc1nncs1)N1CCC(c2ccc(O)cc2)CC1` it is -1.45%. In the case of `CCN(CC)CCNC(=O)c1cnc(C(C)(C)C)s1` it was 4.88%. On to `CSc1nccc(N2C[C@@H](CN3CCCCC3)[C@@H](CO)C2)n1`, for which the INHIBITION is 55.7%. As to `C[C@H](NC(=O)C1CCCC1)c1nc2cc(-c3ccc(F)cc3)ncn2n1`, the INHIBITION worked out at 58.1%. On to `COC(=O)c1cc(C2CC2)nc2c(C#N)cnn12`, for which the INHIBITION is on record as 25.9%.

In the case of `CC(C)Cc1cc(C(=O)NCCc2ccc(S(C)(=O)=O)cc2)[nH]n1`, the INHIBITION came out at 8.69%. As for `COc1ccc(NC2(C(=O)N3CCCn4cncc4C3)CCCC2)cc1`, the INHIBITION came to 18.5%.

`CNC(=O)NCC(=O)N1CCCC1Cc1cccc(F)c1` (stereo not given): the INHIBITION is reported as 10.6%. In the case of `Cc1cc(C)n(CC2CN(Cc3nc4ccccc4s3)CCO2)n1` (stereo not given) it was 79.9%.

On to `CC(C)c1nnc2n1CC(CNC/C=C/c1ccccc1)CC2` (stereo not given), for which the INHIBITION is 51.3%. The figure for `Cc1cc(-c2ccccc2C(=O)O)nc(C2CCCN(C(C)C)C2)n1` (stereo not given) is 13%; for `CC(C)N1CCC2(CCCN(Cc3ccc(F)cc3)C2=O)C1` (stereo not given) it is 70.4%; for `Cc1ccc2nc(C3CCCN(Cc4ccccc4)C3)nc(O)c2c1` (stereo not given) it is 30.8%. As to `CSc1nc(N)cc(N2C[C@H]3CC[C@@H](C2)N(CC2CC2)C3=O)n1`, the INHIBITION was found to be -65%.

On to `COC1CCCN(C(=O)NCC(F)F)C1` (stereo not given), for which the INHIBITION is on record as 26.4%. For `O=C(Cn1nc2c(cc1=O)CCCC2)NC(C(=O)O)c1ccccc1` (stereo not given), the INHIBITION was determined as 69.8%. In the case of `COc1ccc2[nH]cc(-c3ccnc(N4CCC(C)CC4)n3)c2c1` it was 36.7%; in that of `c1ccc(CN2CCC(CNc3ncnc4c3CCNCC4)CC2)cc1`, 28.7%.

Consider `CC(C)CN1C(=O)CO[C@@H]2CN(C(=O)C3CCOCC3)C[C@H]21`, for which the INHIBITION was found to be 11.3%. Consider `CC(C)(C)OC(=O)N1CCCN1C(=O)c1cccc2cc[nH]c12`, for which the INHIBITION came to 56.5%. Take `Cn1cncc1CN1CCc2nc3sccc3c(=O)n2CC1`: the INHIBITION is on record as -9.08%. In the case of `O=C(COCCOc1ccccc1)NC1CCN(C(=O)C2CC2)CC1` it was 29.9%; in that of `CNc1cncc(C2CCCN2Cc2ccn(C)n2)n1` (stereo not given), 51.5%.

Regarding `O=S(=O)(c1c(F)cccc1F)N1CCC(Cn2cccn2)CC1`, the INHIBITION is reported as 36.3%. `COc1cccc(CNC(=O)N2CCN3CCNC(=O)C3C2)c1` (stereo not given): the INHIBITION is reported as 15.2%. As for `COCCCN1C(=O)c2ccc(C(=O)NCCc3c[nH]cn3)cc2C1=O`, the INHIBITION came out at 34.3%. In the case of `CN(Cc1ccco1)C1CCC12CCN(C(=O)c1ccnnc1)CC2` (stereo not given) it was -39.3%; in that of `CCOCC(=O)N1CCCC2(CCN(c3ccccc3)C2=O)C1` (stereo not given), 33.4%. The figure for `COCC(=O)N1CCC(c2n[nH]c3nccnc23)CC1` is -22.6%; for `Cc1occc1C(=O)NCC(=O)N(C)CCCOc1ccccc1` it is 61%; for `Fc1cccc(OC2CCN(Cc3ncc[nH]3)CC2)c1` it is 40%. With `Cn1cccc1C(=O)N1CCN(Cc2cccnc2)c2ncccc2C1`, the INHIBITION was 10.5%. As to `Cc1oc2c(c1C(=O)N1C[C@H](O)[C@]3(CCCO3)C1)CCCC2`, the INHIBITION came to 3.95%. Consider `COc1cccc(-c2nc3c([nH]2)CCNC3)c1F`, for which the INHIBITION turned out to be 61%. Regarding `CN(CCOc1ccc(F)cc1)S(=O)(=O)c1cnn(C)c1`, the INHIBITION came to 21.2%.

Turning to `Cn1ccc2c(-c3cc(N4CCOCC4)ncn3)ccnc21`, the INHIBITION is -3.96%. On to `c1csc(N2CCN(Cc3cc4n(n3)CCNC4)CC2)n1`, for which the INHIBITION is -90.8%.

As for `CN(C)S(=O)(=O)N1CCN(c2ccnc(N3CCCCC3)n2)CC1`, the INHIBITION turned out to be 43.1%. For the compound `O=C(N1CCCCC1)N1CCCC(c2ncncc2-c2ccncc2)C1` (stereo not given), the INHIBITION is given as 17.1%. With `CC(O)CNC(=O)Nc1ccc(Br)cc1Br` (stereo not given), the INHIBITION is 29.1%.

In the case of `CN(Cc1cncnc1)[C@@H]1CN(C(=O)c2ccco2)[C@@H]2CCCO[C@H]12`, the INHIBITION is reported as 26.7%. On to `Cc1ccc(C(=O)NC(C)Cn2cccn2)c(=O)[nH]1` (stereo not given), for which the INHIBITION is listed as 42.6%. `c1ccc(O[C@@H]2CC[C@H]3[C@H]2OCCN3CC2CCOCC2)nc1`: the INHIBITION came out at 56.1%. In the case of `CSCC[C@H]1CN2CCC[C@H]2CN1Cc1coc2ccc(C)cc2c1=O`, the INHIBITION is 43.6%. Turning to `CC(=O)N[C@@H]1Cc2ccccc2[C@H]1Nc1ccncn1`, the INHIBITION is 67.5%. Turning to `COCc1n[nH]c2c1CN(Cc1ccccn1)C2`, the INHIBITION is listed as 47.5%. With `Cc1cnn(C2CCCN(C(=O)c3ccc4c(c3)CCC4)C2)c1` (stereo not given), the INHIBITION came out at 40.2%. `COc1ccc(-c2nc(C#N)c(N(C)C)o2)cc1S(=O)(=O)N1CCCC1`: the INHIBITION is -35.5%. On to `CCCN(CC)C(=O)c1cc(Cn2c(C)nc3ccccc32)[nH]n1`, for which the INHIBITION amounted to 75.7%. Take `O=C1CN([C@@H]2CC[C@@H](NS(=O)(=O)c3ccccc3)[C@H]2O)CCN1`: the INHIBITION is on record as 4.5%. For the compound `Fc1ccc(C(CNc2ccncn2)N2CCCCC2)cc1` (stereo not given), the INHIBITION amounted to 5.03%.
